Results filed as inconclusive are left out. Where a call stands in place of a potency, no number is given. Calls of active or inactive are those of the source. Unless noted, calls come from the whole dose curve; as a rule, active = well fitted cell-killing curve with a large enough effect in the repeat runs; inconclusive = weak or mixed curves, or effect the other way; inactive = no such curve, though single readings can be large or run the other way.

The first experiment can be described thus: qHTS assay to identify small molecule antagonists of the vitamin D receptor (VDR) signaling pathway - cell viability counter screen (AID 743225). Note: nearly all actives have a fitted effect of over 50% in size. Note: potency is the fitted concentration of half-maximal effect. As to conditions: VDR-bla HEK293T viability, CellTiter-Glo luminescence, 16 h; series mostly up to 61 µM. A digest of the protocol: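 Parallel cytotoxicity test: VDR-UAS-bla HEK 293T, 3 nM (final) 1-alpha,25-dihydroxyvitamin D3 with test compound, 16 h, 37C. Endpoint is CellTiter-Glo luminescence in the same wells.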
A general note: In qHTS, concentration-response curves come from the screen itself.
Consider `Cc1cn([C@H]2C[C@H](F)[C@@H](CO)O2)c(=O)[nH]c1=O`, for which the Potency result is “inactive”.
The same measure, in the same setting: to `CN1CCCN(C(c2ccccc2)c2ccc(Cl)cc2)CC1` (stereo not drawn) belongs 21.3 µM (active); to `CC(C)(C)S`, “inactive”.
`COc1ccc(/C=C/C(=O)c2ccc(OC)cc2OC)cc1`: the Potency entry was “inactive”.
In the case of `CCN(CC)CC(=O)Nc1c(C)cccc1C(=O)OC`, the Potency result is “inactive”.
As for `Cc1cccc2sc(N)nc12`, the Potency result is “inactive”.
Still for that read-out and setting: for `CC(O)Cn1cnc2c1c(=O)n(C)c(=O)n2C` (stereo not drawn) the value was “inactive”; for `O=C(O)CN1C(=O)c2cccc3cccc(c23)C1=O`, “inactive”.
As for `CCCc1nc2c(C)cc(-c3nc4ccccc4n3C)cc2n1Cc1ccc(-c2ccccc2C(=O)O)cc1`, the Potency result was “inactive”.
On the same count and under the same terms, for `CCN(CC)C(=O)/C(C#N)=C/c1cc(O)c(O)c([N+](=O)[O-])c1` the value was “inactive”; for `COc1ccc2nc(S(=O)Cc3ncc(C)c(OC)c3C)[nH]c2c1` (stereo not drawn), “inactive”.
On the same count and under the same terms, to `CNS(=O)(=O)c1cc(C(=O)N2CCC(CCN3C4CCC3CC(n3c(C)nc5ccccc53)C4)(c3cccc(F)c3)CC2)c(Cl)cc1F` (stereo not drawn) belongs 13.8 µM (active); to `COC(=O)CC(C(C)=O)C(=O)OC` (stereo not drawn), “inactive”; to `CC1CCC(C(C)CS)CC1S` (stereo not drawn), “inactive”.
The same measure, in the same setting: for `CCCCCCCC(=O)OCCCCCC` the value was “inactive”; for `COc1ccc(C)cc1`, “inactive”.
For the compound `COc1ccc(-n2nc(C(F)F)cc2-c2ccc(S(C)=O)cc2)cc1` (stereo not drawn), the Potency entry was “inactive”.
Still for that read-out and setting: for `O=C(O)c1cc(Cl)cc(Cl)c1O` the value was “inactive”; for `CNC1CCCN(c2c(F)cc3c(=O)c(C(=O)O)cn(C4CC4)c3c2OC)C1` (stereo not drawn), “inactive”.
With `c1ccc(CCCc2ccncc2)cc1`, the Potency result was “inactive”.
Consider `CC[C@@H](CO)NCCN[C@@H](CC)CO`, for which the Potency entry was “inactive”.
On the same count and under the same terms, for `O=C(c1ccccc1)c1ccc(O)cc1` the value was “inactive”; for `Nc1ccc(N=Nc2ccc(N)cc2)cc1`, “inactive”.
The same measure, in the same setting: to `CNc1c2c(nn1C)CCCC2` belongs “inactive”.

The nature of another experiment: qHTS assay to identify small molecule agonists of the NFkB signaling pathway (AID 1159509; active = well fitted curve in the direction sought with a large enough effect in the signal ratio in the repeat runs, not every such curve was filed as active; the % refers to the signal ratio). As to conditions: NFkB-bla ME-180 cells, beta-lactamase FRET ratio, 5 h; series mostly up to 61 µM. Summed up: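 Readout: FRET fluorescence, 405 nm excitation, 460/530 nm emission; beta-lactamase expression disrupts FRET. Cells: ME-180 stably carrying NF-kB-driven bla reporter. Compound exposure 5 hr, 37 C, 5% CO2.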
`Cc1cn([C@H]2C[C@H](F)[C@@H](CO)O2)c(=O)[nH]c1=O`: the result was inactive.
Consider `COc1cc(NC(C)CCCN)c2ncccc2c1` (stereo not drawn), for which the result was inactive.
For `CN1CCCN(C(c2ccccc2)c2ccc(Cl)cc2)CC1` (stereo not drawn), the result was inactive.
On to `COc1cc(S(=O)(=O)Nc2ccccc2)c(OC)cc1N`, for which the outcome was inactive.
Turning to `CC(C)(C)S`, the result was inactive.
In the case of `COc1ccc(/C=C/C(=O)c2ccc(OC)cc2OC)cc1`, the outcome was inactive.
Take `NC(=O)CCCCC(N)=O`: the result was inactive.
Same read-out and setting: for `CCNc1nc(N)nc(Cl)n1` the value was “inactive”.
Still for that read-out and setting: to `CN(C)CC/C=C1\c2ccccc2Sc2ccc(Cl)cc21` belongs “inactive”; to `CCN(CC)CC(=O)Nc1c(C)cccc1C(=O)OC`, “inactive”; to `Cc1cccc2sc(N)nc12`, “inactive”.
For `CC(O)Cn1cnc2c1c(=O)n(C)c(=O)n2C` (stereo not drawn), the result was inactive.
As to `O=C(O)CN1C(=O)c2cccc3cccc(c23)C1=O`, the outcome was inactive.
On to `O=C1NC(=O)c2cccc3cccc1c23`, for which the outcome was inactive.
Still for that read-out and setting: for `CCCc1nc2c(C)cc(-c3nc4ccccc4n3C)cc2n1Cc1ccc(-c2ccccc2C(=O)O)cc1` the value was “inactive”; for `FC(F)(F)C(F)(F)C(F)(F)C(F)(F)CCI`, “inactive”.
Consider `CCN(Cc1cccc(S(=O)(=O)O)c1)c1ccc(C(=C2C=CC(=[N+](CC)Cc3cccc(S(=O)(=O)O)c3)C=C2)c2ccccc2S(=O)(=O)[O-])cc1`, for which the outcome was inactive.
In the case of `CCN(CC)C(=O)/C(C#N)=C/c1cc(O)c(O)c([N+](=O)[O-])c1`, the result was inactive.
Turning to `COc1ccc2nc(S(=O)Cc3ncc(C)c(OC)c3C)[nH]c2c1` (stereo not drawn), the result was inactive.
The same measure, in the same setting: for `CNS(=O)(=O)c1cc(C(=O)N2CCC(CCN3C4CCC3CC(n3c(C)nc5ccccc53)C4)(c3cccc(F)c3)CC2)c(Cl)cc1F` (stereo not drawn) the value was “inactive”.
Still for that read-out and setting: to `COC(=O)CC(C(C)=O)C(=O)OC` (stereo not drawn) belongs “inactive”; to `CC1CCC(C(C)CS)CC1S` (stereo not drawn), “inactive”; to `CCCCCCCC(=O)OCCCCCC`, “inactive”.
As for `CC(C)CC(O)CC(C)C`, the result was inactive.
Still for that read-out and setting: for `COc1ccc(C)cc1` the value was “inactive”.
The same measure, in the same setting: for `Nc1ccn([C@H]2CS[C@@H](CO)O2)c(=O)n1` the value was “inactive”; for `Cc1cc(CCC(=O)OCCOCCOCCOC(=O)CCc2cc(C)c(O)c(C(C)(C)C)c2)cc(C(C)(C)C)c1O`, “inactive”.
Still for that read-out and setting: to `COc1ccc(-n2nc(C(F)F)cc2-c2ccc(S(C)=O)cc2)cc1` (stereo not drawn) belongs “inactive”; to `O=C(O)c1cc(Cl)cc(Cl)c1O`, “inactive”; to `CC(C)C(=O)OCCOc1ccccc1`, “inactive”.
Take `COC(=O)c1sccc1S(N)(=O)=O`: the result was inactive.
Still for that read-out and setting: for `CNC1CCCN(c2c(F)cc3c(=O)c(C(=O)O)cn(C4CC4)c3c2OC)C1` (stereo not drawn) the value was “inactive”; for `c1ccc(CCCc2ccncc2)cc1`, “inactive”; for `Nc1ccc(NC(=O)c2ccc(N)cc2)cc1`, “inactive”.
On the same count and under the same terms, to `CC[C@@H](CO)NCCN[C@@H](CC)CO` belongs “inactive”; to `O=C(c1ccccc1)c1ccc(O)cc1`, “inactive”.
On the same count and under the same terms, to `CCN(Cc1cccc(S(=O)(=O)O)c1)c1ccc(C(=C2C=CC(=[N+](CC)Cc3cccc(S(=O)(=O)O)c3)C=C2)c2ccc(O)cc2S(=O)(=O)[O-])cc1` belongs “inactive”.
Consider `Nc1ccc(N=Nc2ccc(N)cc2)cc1`, for which the result was inactive.
Turning to `CNc1c2c(nn1C)CCCC2`, the result was inactive.

Another experiment in a line: qHTS assay to identify small molecule agonists of the endoplasmic reticulum stress response signaling pathway (AID 1159516; active = well fitted activation curve with a large enough effect in the signal ratio in the repeat runs, not every such curve was filed as active; the % refers to the signal ratio). The following applies: ESRE-bla HeLa, ER stress beta-lactamase reporter, 5 h; series mostly up to 61 µM. Summed up:
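HeLa ESRE-bla reporter line; cpd 5 h, 37 C/5% CO2; LiveBLAzer B/G FRET substrate 2 h RT; ex 405, em 460/530 nm.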
For `Cc1cn([C@H]2C[C@H](F)[C@@H](CO)O2)c(=O)[nH]c1=O`, the Potency entry was “inactive”.
Regarding `CN1CCCN(C(c2ccccc2)c2ccc(Cl)cc2)CC1` (stereo not drawn), the Potency result is “inactive”.
For `COc1ccc(/C=C/C(=O)c2ccc(OC)cc2OC)cc1`, the Potency result was “inactive”.
On to `CCNc1nc(N)nc(Cl)n1`, for which the Potency result is “inactive”.
With `CN(C)CC/C=C1\c2ccccc2Sc2ccc(Cl)cc21`, the Potency entry was “inactive”.
As for `CCN(CC)CC(=O)Nc1c(C)cccc1C(=O)OC`, the Potency entry is “inactive”.
Still for that read-out and setting: to `Cc1cccc2sc(N)nc12` belongs “inactive”; to `O=C1NC(=O)c2cccc3cccc1c23`, “inactive”; to `CCN(Cc1cccc(S(=O)(=O)O)c1)c1ccc(C(=C2C=CC(=[N+](CC)Cc3cccc(S(=O)(=O)O)c3)C=C2)c2ccccc2S(=O)(=O)[O-])cc1`, “inactive”.
Regarding `CCN(CC)C(=O)/C(C#N)=C/c1cc(O)c(O)c([N+](=O)[O-])c1`, the Potency entry is “inactive”.
Still for that read-out and setting: to `CC(C)CC(O)CC(C)C` belongs “inactive”.
Same read-out and setting: to `Nc1ccn([C@H]2CS[C@@H](CO)O2)c(=O)n1` belongs “inactive”; to `O=C(O)c1cc(Cl)cc(Cl)c1O`, “inactive”; to `CC(C)C(=O)OCCOc1ccccc1`, “inactive”.
On the same count and under the same terms, to `CNC1CCCN(c2c(F)cc3c(=O)c(C(=O)O)cn(C4CC4)c3c2OC)C1` (stereo not drawn) belongs “inactive”; to `c1ccc(CCCc2ccncc2)cc1`, “inactive”.
Regarding `Nc1ccc(NC(=O)c2ccc(N)cc2)cc1`, the Potency entry is “inactive”.
As for `CC[C@@H](CO)NCCN[C@@H](CC)CO`, the Potency entry was “inactive”.
For `O=C(c1ccccc1)c1ccc(O)cc1`, the Potency result is “inactive”.
Same read-out and setting: for `CCN(Cc1cccc(S(=O)(=O)O)c1)c1ccc(C(=C2C=CC(=[N+](CC)Cc3cccc(S(=O)(=O)O)c3)C=C2)c2ccc(O)cc2S(=O)(=O)[O-])cc1` the value was “inactive”.

Values taken from PubChem BioAssay (Tox21).
